This is part of a sample that, as a whole, favours compounds with a hit. Of some 79,000 tested, about 15% had one in any assay. Values without a mark were called inactive. Calls of active or inactive are those of the source. No stated cut-off is given here; in the data, active means growth inhibition above about 70%; inactive means the rest.
How the values were obtained:
[1] = NCI Yeast Anticancer Drug Screen. Data for the rad50 strain (AID 155);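 further: 0% = growth of vehicle-only cultures of the same strain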; settings: S. cerevisiae rad50 strain growth inhibition; at 50.0 µM; active compounds read high
Procedure, shortened: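 Compounds were tested on a yeast strain with an engineered DNA damage repair alteration; the reported value is growth inhibition normalised to vehicle treatment.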

[2] = NCI Yeast Anticancer Drug Screen. Data for the mec2-1 strain (AID 157); settings: S. cerevisiae mec2-1 strain, at 50.0 µM, active compounds read high
Procedure, shortened: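 mec2-1 yeast strain, carrying an alteration in DNA damage repair or cell cycle control, was exposed to compounds; growth inhibition was measured relative to vehicle-treated controls.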

[3] = NCI Yeast Anticancer Drug Screen. Data for the sgs1 mgt1 strain (AID 161);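 further: 0% = growth of cultures given vehicle only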; settings: S. cerevisiae sgs1 mgt1 strain, at 50.0 µM, active compounds read high
Procedure, shortened: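 Growth of a repair-deficient yeast mutant was monitored after compound treatment and expressed as inhibition relative to vehicle-treated cultures.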

[4] = NCI Yeast Anticancer Drug Screen. Data for the cln2 rad14 strain (AID 165);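 further: 0% = growth equal to vehicle treated cultures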; settings: S. cerevisiae cln2 rad14 strain, at 50.0 µM, active compounds read high
Procedure, shortened: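 Yeast carrying cln2 and rad14 alterations (cell cycle control and DNA damage repair) were exposed to compounds. Growth inhibition was measured against vehicle-treated controls.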

[5] = NCI Yeast Anticancer Drug Screen. Data for the bub3 strain (AID 167); settings: S. cerevisiae bub3 mutant strain, at 50.0 µM, active compounds read high
Procedure, shortened: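 Growth of a checkpoint-deficient yeast mutant is measured after compound exposure. Values represent inhibition relative to vehicle.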

[6] = NCI Yeast Anticancer Drug Screen. Data for the mlh1 rad18 strain (AID 175); settings: S. cerevisiae mlh1 rad18 strain growth inhibition; at 50.0 µM; active compounds read high
Procedure, shortened: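 Growth inhibition of the yeast strain was measured after compound exposure and expressed relative to vehicle-treated controls. The strain carries defined defects in DNA damage repair.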

Row | SMILES | growth inhibition [1] | growth inhibition [2] | growth inhibition [3] | growth inhibition [4] | growth inhibition [5] | growth inhibition [6]
1 | Cc1ccc(N=NC(=O)NNc2ccc(C)cc2Br)c(Br)c1 | 19.4% | -8.8% | -3.8% | 15.2% | -6.5% | 14.6%
2 | CC(C)CCC[C@@H](C)[C@H]1CC[C@H]2[C@@H]3CC[C@H]4C[C@@H](CCC=C(c5cc(Cl)c(O)c(C(=O)O)c5)c5cc(Cl)c(O)c(C(=O)O)c5)CC[C@]4(C)[C@H]3CC[C@]12C | 15.3% | 8.35% | 11.4% | -4.2% | 24.5% | -1.75%
3 | COc1cc(Br)c(CC(=O)c2ccc3c(c2)OCO3)cc1OC | 1.65% | 12.8% | 7.9% | -0.7% | 0% | 15.2%
4 | COc1ccc(OC)c(NC(=O)Nc2nccs2)c1 | 1.9% | 42.9% | 29.1% | -5.25% | 36.6% | 32.5%
5 | O=[N+]([O-])c1ccc2c(c1)/C(=N/O)CCC2 | 0.5% | -0.55% | 1.05% | -86.4% | -15.8% | 4.05%
6 | O=C1C[C@@H]2[C@@H](CCC23CCCC3)N1 | 17.8% | 12.9% | -9.75% | 20.4% | 15.2% | 20.6%
7 | CC12CC3CC(C)(C1)CC(CN=C(N)CS)(C3)C2 | 98.9% (active) | 99.5% (active) | 99.5% (active) | 99.2% (active) | 99.2% (active) | 99.3% (active)
8 | CCc1c(N)nc(=O)[nH]c1C(=O)O | -4.9% | -0.2% | 10.1% | -26.3% | -26% | -16.6%
9 | COC(=O)OCC1OC(OC(C)=O)C2OC(=O)OC12 (stereo unspecified) | 8.55% | -16.9% | -16.7% | 5.45% | 2.35% | -3.15%
10 | CC(=O)[C@H]1CC[C@H]2[C@@H]3CCC4=CC(=O)CC[C@]4(C)[C@H]3C[C@H](OS(=O)(=O)c3ccc(C)cc3)[C@]12C | 20.3% | 18.1% | 31.2% | 38.7% | 12.1% | 15.4%
11 | CSC1=C(CCC(C)CCCC(C)CCCC(C)CCCC(C)CCCC(C)CCCC(C)C)C(=O)c2sccc2C1=O (stereo unspecified) | 15.7% | 13.6% | -1.45% | -17.9% | 11.5% | -5.95%
12 | O=C1CCCCC1C(O)(C(F)(F)F)C(F)(F)Cl (stereo unspecified) | -20.4% | -28.9% | -36.7% | -13.7% | -30.2% | -20.1%
13 | COc1cccc(/C(C=O)=C(\Cl)c2ccc(OC)c(OC)c2)c1 | 10.1% | 9.55% | 12.4% | 6.7% | 33.5% | -8.3%
14 | Cc1cc(C)n(-c2nnc(-n3nc(C)cc3C)c3ccccc23)n1 | -12.4% | -1.75% | -21.6% | -5.45% | -5.5% | -3.9%
15 | NC(=O)c1csc(C2O[C@@H](COP(=O)(O)OP(=O)(O)OC[C@H]3OC(n4cnc5c(N)ncnc54)[C@H](O)[C@@H]3O)[C@H](O)[C@@H]2O)n1 (stereo partly specified) | 28.8% | -0.75% | -0.55% | -37.5% | 2.75% | 10.9%
16 | N#Cc1cnn(-c2ccc(Br)cc2)c1N | 11.4% | 0.6% | 3.1% | -33.8% | -7% | 6.3%
17 | CN(C)C(=O)CC(O)c1ccccc1 (stereo unspecified) | 13.9% | -9.95% | 1.6% | -30.2% | -2.55% | 4.75%
18 | COC(=O)CN(CC(=O)OC)C(C)=O | -9.2% | -4.35% | -0.05% | 2.7% | 13.5% | 0.6%

Row | SMILES | growth inhibition [1] | growth inhibition [2] | growth inhibition [3] | growth inhibition [4] | growth inhibition [5] | growth inhibition [6]
19 | C1=CCC(C(Nc2nncs2)Nc2nncs2)CC1 (stereo unspecified) | 6.25% | 3.95% | 19.6% | 7.05% | -24.9% | 9.25%
20 | O=C(S)c1ccccc1Br | 1.45% | 0% | 11.6% | -54.9% | -8% | 3.8%
21 | CCOC(=O)c1ccc(NN=NC(C)(C)C)cc1 | 10.8% | -8.5% | -15.2% | -29.2% | -7.3% | -11.1%
22 | CC(C)[C@@H]1C=C(c2ccccc2)c2ccccc2C1C(C#N)(C#N)C(C)C (stereo partly specified) | -30.2% | -33.5% | -10.3% | -8.4% | -12.9% | -14.1%
23 | CN(C)S(=O)(=O)C1(c2ccccc2)CCCC1 | 15.1% | 9.85% | 6.2% | -1.5% | -7% | 1.9%
24 | NNc1nc2ccc([N+](=O)[O-])cc2s1 | 13.7% | -8.55% | -1% | -22% | -9.75% | 22.2%
25 | Cc1c(Br)c(C)[n+]([O-])n1O | 4% | 8.75% | 5.05% | -17% | 26.4% | 0.2%
26 | CC1(C)O[C@@H]2[C@@H](COC(=O)c3ccccc3)C[C@@H](C#N)[C@@H]2O1 | 4.05% | -0.85% | -25.6% | 24.9% | 38.9% | -11.2%
27 | O=C1NC(O)c2cccc([N+](=O)[O-])c2O1 (stereo unspecified) | 19.4% | 9.1% | 15% | 65.5% | -14.8% | 30.8%
28 | CN(C)c1ccccc1CCO | -4.2% | -33.5% | -6.7% | -0.4% | -3.65% | 3.35%
29 | CC(=O)CC(=O)NCC#N | 27.9% | 15.8% | 23.9% | 25.6% | 11.8% | 24.6%
30 | COc1ccc(/C=C/C(=N\NC(=O)c2ccccc2)c2sc(Nc3ccc([N+](=O)[O-])cc3)nc2C)cc1OC | -13.3% | 2.5% | 11.1% | 22.8% | 30.8% | -9.85%
31 | CCCCCCCC(=O)Nc1nnc(SCCCCCCCCCCSc2nnc(NC(=O)CCCCCCC)s2)s1 | -33.5% | -14.9% | -5.55% | -52.3% | -0.5% | -4.45%
32 | Clc1cnc(/N=C/c2ccc(/C=N/c3ncc(Cl)cc3Cl)cc2)c(Cl)c1 | 13% | -21.8% | 6.05% | 10% | -5.8% | 16.4%
33 | Cc1nc(Nc2ccc(Cl)c(Cl)c2)sc1C(/C=C/c1ccc2c(c1)OCO2)=N/Nc1ccc([N+](=O)[O-])cc1[N+](=O)[O-] | -21.2% | -14.3% | 3.75% | 3.45% | -9.55% | 2.45%
34 | CC1=C(CCC(=O)O)c2cc3nc(cc4[nH]c(cc5[nH]c(cc1n2)c(C)c5C(C)O)c(C)c4C(C)O)C(C)=C3CCC(=O)O (stereo unspecified) | 12.4% | 5.2% | 7.7% | 29.8% | 21.6% | 1.65%
35 | O=[N+]([O-])C(=C(N1CCOCC1)N1CCOCC1)/C(Cl)=C(\Cl)Br | -19.2% | -1.1% | -0.6% | -14.1% | 4.5% | 2.55%
36 | CCOC(=O)C(Cc1ccc(O)cc1)NC(=O)C(CSC(c1ccccc1)(c1ccccc1)c1ccccc1)NC(c1ccccc1)(c1ccccc1)c1ccccc1 (stereo unspecified) | 4.85% | 0.8% | -14.8% | -1.65% | -5.05% | 9.55%
